From PubChem BioAssay come the findings set out here.

Assay [1] in a line: viability loss in pontine glioma line – cell-based, SU-DIPG-XVII, MIPE5.0, CellTiter-Glo, qHTS, dose response (AID 1347060; cut-off not given, nearly all actives have AC50 up to about 26 µM;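 as to AC50: cells exposed to compound for 48 hours before viability readout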). Particulars: CellTiter-Glo ATP luminescence.
Assay [2] is described as follows: viability loss in pontine glioma line – cell-based, JHH-DIPG-1, MIPE4.0, CellTiter-Glo, qHTS, dose response (AID 1347062; cut-off not given, nearly all actives have AC50 up to about 27 µM;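 as to AC50: cells exposed to compound for two days before readout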). Particulars: JHH-DIPG-1 viability, CellTiter-Glo ATP luminescence.
Assay [3] is described as follows: viability loss in pontine glioma line – cell-based, SU-DIPG-XXV, MIPE5.0, CellTiter-Glo, qHTS, dose response (AID 1347065; cut-off not given, nearly all actives have AC50 up to about 26 µM;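 also: cells exposed to compound for 48 hours before ATP readout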). Particulars: CellTiter-Glo ATP luminescence.
Assay [4] in a line: growth inhibition of DIPG cells – cell-based, MIPE4.0 library, CellTiter-Glo luminescence, qHTS (AID 1347066; cut-off not given, nearly all actives have AC50 up to about 30 µM;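 also: cells exposed to compound for 48 hours before readout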). The conditions noted are these: SU-DIPG-VI viability, CellTiter-Glo ATP luminescence.
Assay [5] can be described thus: viability loss with induced miR-34 in A549 – imaging, A549 dox-inducible miR-34, nuclei and caspase counts, primary screen (AID 1347080;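 active = compounds whose cell count with miR-34 switched on is under 0.7 times the count with it off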). Particulars: A549 miR-34 inducible, Hoechst nuclei count, 48 h.
Assay [6] in a line: compounds altering HSF1 focus formation in cells – imaging, Selleck Cancer Library (AID 1347162; in the data active = plate-normalised HSF1 focus index below about 0.46). The conditions noted are these: human cells, HSF1 nuclear foci imaging, at 10 µM; SSMD: measured here: HSF1 foci SSMD mean; cell count: measured here: cell number; plate-normalised HSF1 focus index: stronger effect = lower value.
Assay [7] can be described thus: MELAS cybrid and Rieske KO viability enhancers – cell-based, MELAS cybrids, Rieske KO mouse fibroblasts, CellTiter-Glo, primary screen (AID 1508586;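 active = mean z-score across replicates of 1.96 or higher in either the MELAS or the Rieske mutant cell line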;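 also: z relative to plate mean and SD of compound and empty wells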). The conditions noted are these: low glucose.
A short description of assay [8]: drug combination growth inhibition, ovarian cancer – cell-based, oncology-focused library, rucaparib conditional, profiling panel (AID 1508598). Particulars: patient-derived ovarian cancer cells, CellTiter-Glo viability, 144 h, stronger effect = lower value.
Assay [9] is described as follows: JHH-DIPG-1 glioma cell viability, MIPE5.0 library, CellTiter-Glo luminescence, qHTS (AID 1347067; cut-off not given, nearly all actives have AC50 up to about 26 µM;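 also: cells exposed to compound for 48 hours before readout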). Particulars: JHH-DIPG-1 glioma viability, CellTiter-Glo ATP luminescence.
Assay [10] in a line: growth inhibition of DIPG cells – cell-based, MIPE5.0 library, qHTS (AID 1347068; cut-off not given, nearly all actives have IC50 up to about 30 µM;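 as to IC50: cells exposed to compound for 48 hours before viability readout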). Particulars: SU-DIPG-XXV viability.
The nature of assay [11]: viability loss in pontine glioma line – cell-based, SU-DIPG-XIII, MIPE5.0, CellTiter-Glo, qHTS, dose response (AID 1347064; cut-off not given, nearly all actives have AC50 up to about 23 µM;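 as to AC50: cells exposed to compound for 48 hours before the viability read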). The conditions noted are these: CellTiter-Glo ATP luminescence.
Where [12] appears, read: stronger effect = lower value, cell number ratio, induced over uninduced.
Where [13] appears, read: measured here: relative caspase fold change +Dox/-Dox.
[14] abbreviates: measured here: total cells with miR-34 induction, stronger effect = lower value.
Where [15] appears, read: measured here: total cells without miR-34 induction.
The mark [16] stands for this setting: MELAS cybrid survival, CellTiter-Glo 48 h, stronger effect = higher value.
[17] abbreviates: Rieske KO mouse fibroblast survival, CellTiter-Glo 72 h.

Results filed as inconclusive are left out. Active and inactive are the calls of the source.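 The calls were made as follows, unless noted: active = normalized viability below 100% at a tested concentration; inactive = the rest.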

`CCN(CCO)CCCOc1ccc2c(Nc3cc(CC(=O)Nc4cccc(F)c4)[nH]n3)ncnc2c1`: the concentration at half-maximal activity (AC50) is 235 nM (active) in assay [1] and 148 nM (active) in assay [3]. Further, the molecule was called inactive in [2] and in assay [4]. The fold change in assay [5] (setting [12]) was 0.945 (inactive); in [5] (setting [13]), 0.861. Also, the cell count stood at 2110 in assay [5] (setting [14]), 2230 in assay [5] (setting [15]) and 7480 in assay [6]. Further, the SSMD in [6] amounted to 1.14. Further, the plate-normalised HSF1 focus index in assay [6] is 1.04 (inactive). For the same molecule, the z-score is -0.237 (inactive) in assay [7] (setting [16]) and 0.586 in assay [7] (setting [17]). Moreover, the viability is 106% (inactive) in assay [8] (at 0.000305 µM, OCI-C5x cells, with rucaparib 10 µM, 100% = cells with rucaparib alone); 113% (inactive) in assay [8] (at 0.000305 µM, OCI-C5x cells, without rucaparib); 110% (inactive) in assay [8] (at 0.000305 µM, OCI-P5x cells, with rucaparib 20 µM, 100% = cells with rucaparib alone); 110% (inactive) in assay [8] (at 0.000305 µM, OCI-P5x cells, without rucaparib); 103% (inactive) in assay [8] (at 0.00122 µM, OCI-C5x cells, with rucaparib 10 µM, 100% = cells with rucaparib alone); 118% (inactive) in [8] (at 0.00122 µM, OCI-C5x cells, without rucaparib). In addition, the viability was 115% (inactive) in assay [8] (at 0.00122 µM, OCI-P5x cells, with rucaparib 20 µM, 100% = cells with rucaparib alone); 108% (inactive) in assay [8] (at 0.00122 µM, OCI-P5x cells, without rucaparib); 114% (inactive) in assay [8] (at 0.00488 µM, OCI-C5x cells, with rucaparib 10 µM, 100% = cells with rucaparib alone); 112% (inactive) in [8] (at 0.00488 µM, OCI-C5x cells, without rucaparib); 115% (inactive) in [8] (at 0.00488 µM, OCI-P5x cells, with rucaparib 20 µM, 100% = cells with rucaparib alone); 111% (inactive) in [8] (at 0.00488 µM, OCI-P5x cells, without rucaparib). Also, the viability is 109% (inactive) in assay [8] (at 0.0195 µM, OCI-C5x cells, with rucaparib 10 µM, 100% = cells with rucaparib alone); 91.6% (active) in [8] (at 0.0195 µM, OCI-C5x cells, without rucaparib); 104% (inactive) in assay [8] (at 0.0195 µM, OCI-P5x cells, with rucaparib 20 µM, 100% = cells with rucaparib alone); 106% (inactive) in [8] (at 0.0195 µM, OCI-P5x cells, without rucaparib); 81% (active) in assay [8] (at 0.0781 µM, OCI-C5x cells, with rucaparib 10 µM, 100% = cells with rucaparib alone); 77.3% (active) in [8] (at 0.0781 µM, OCI-C5x cells, without rucaparib). Besides, the viability in assay [8] (at 0.0781 µM, OCI-P5x cells, with rucaparib 20 µM, 100% = cells with rucaparib alone) is 104% (inactive); in assay [8] (at 0.0781 µM, OCI-P5x cells, without rucaparib) it was 80.5% (active); in assay [8] (at 0.313 µM, OCI-C5x cells, with rucaparib 10 µM, 100% = cells with rucaparib alone), 65.1% (active); in [8] (at 0.313 µM, OCI-C5x cells, without rucaparib), 80.3% (active); in [8] (at 0.313 µM, OCI-P5x cells, with rucaparib 20 µM, 100% = cells with rucaparib alone), 82.3% (active); in assay [8] (at 0.313 µM, OCI-P5x cells, without rucaparib), 65.3% (active). Besides, the viability was 83.4% (active) in assay [8] (at 1.25 µM, OCI-C5x cells, with rucaparib 10 µM, 100% = cells with rucaparib alone); 83% (active) in [8] (at 1.25 µM, OCI-C5x cells, without rucaparib); 86.7% (active) in assay [8] (at 1.25 µM, OCI-P5x cells, with rucaparib 20 µM, 100% = cells with rucaparib alone); 62% (active) in assay [8] (at 1.25 µM, OCI-P5x cells, without rucaparib); 107% (inactive) in assay [8] (at 5 µM, OCI-C5x cells, with rucaparib 10 µM, 100% = cells with rucaparib alone); 95.3% (active) in assay [8] (at 5 µM, OCI-C5x cells, without rucaparib). The viability is 83.1% (active) in assay [8] (at 5 µM, OCI-P5x cells, with rucaparib 20 µM, 100% = cells with rucaparib alone) and 58.7% (active) in assay [8] (at 5 µM, OCI-P5x cells, without rucaparib).
`O=C(Nc1ccccc1)Nc1ccc(-c2ccc(C(=O)[C@@H]3CCC[C@H]3C(=O)O)cc2)cc1`: the molecule was called inactive in [1], in assay [2], in assay [3], in assay [4], in assay [9] and in assay [10].
As to `CCCNS(=O)(=O)Nc1ncnc(OCCOc2ncc(Br)cn2)c1-c1ccc(Br)cc1`, the outcome in [1], in [2], in assay [11], in [4], in assay [9] and in assay [10] was inactive. Besides, the results for the fold change in [5] (setting [12]) and in [5] (setting [13]) were 0.925 (inactive) and 0.512, respectively. The cell count in assay [5] (setting [14]) amounted to 8090; in [5] (setting [15]), 8750. Further, the z-score in [7] (setting [16]) is -0.373 (inactive); in assay [7] (setting [17]), -0.0447.
As for `CN(C(=O)c1ccc(F)cc1C(F)(F)F)C1CCN(c2nnc(-c3ccnn3C)c3ccccc23)CC1`, the outcome in assay [1], in assay [2], in assay [11], in assay [3], in assay [4] and in assay [9] was inactive. The result in assay [10] was inactive.
In the case of `COc1cc(N2CCC(N3CCN(C)CC3)CC2)ccc1Nc1ncc(Cl)c(Nc2ccccc2S(=O)(=O)C(C)C)n1`, the half-maximal activity concentration (AC50) in [1] is 372 nM (active); in assay [2] it was 18700 nM (active); in assay [11] it was 661 nM (active); in assay [3] it was 590 nM (active); in assay [9], 1050 nM (active). Also, the half-inhibitory concentration (IC50) in [10] was 2350 nM (active). In addition, in assay [6], the SSMD is 1.02. In assay [6], the cell count worked out at 6520. Also, the plate-normalised HSF1 focus index in assay [6] is 1.07 (inactive).
